We go through 14 sequences from PMC8384837, “Expanding the binding specificity for RNA recognition by a PUF domain”.

Numbering of substitutions follows the chain as printed.

Holding throughout (assay): yeast three-hybrid, YBZ-1, SC-Leu-His + 0.5 mM 3-AT, 4 days
Holding throughout (conditions): tags: N-Gal4 AD-HA kept; label: inside an RPR1-promoter hybrid RNA with tandem MS2 sites; ssRNA

In one test the target is T1, PUM1 PUF domain R6-EWC (Homo sapiens, UniProt Q14671 828-1176, N1043E;Y1044W;Q1047C).
T1 sequence: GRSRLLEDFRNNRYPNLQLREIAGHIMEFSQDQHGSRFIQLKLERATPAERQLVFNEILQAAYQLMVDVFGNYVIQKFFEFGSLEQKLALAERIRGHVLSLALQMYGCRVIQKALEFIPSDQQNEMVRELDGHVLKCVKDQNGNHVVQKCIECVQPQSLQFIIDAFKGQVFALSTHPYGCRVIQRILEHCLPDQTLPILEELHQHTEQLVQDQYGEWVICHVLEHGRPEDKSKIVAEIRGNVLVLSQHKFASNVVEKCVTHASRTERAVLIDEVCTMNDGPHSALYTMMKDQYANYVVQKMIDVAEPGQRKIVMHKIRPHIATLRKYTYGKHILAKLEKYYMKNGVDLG
In a few lines:
(§1)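 Pumilio-1 PUF domain libraries, randomized at the three base-contacting residues of each repeat, were co-expressed with matching RNA elements from a centromeric plasmid in strain YBZ-1, which carries a LexA–MS2 coat fusion and a HIS3 reporter. Transformants grew for four days on SC-Leu (input) or on SC-Leu-His + 0.5 mM 3-AT (selection), and the repeat regions were PCR-amplified and Illumina-sequenced. The interaction score is the log change in variant frequency from input to selection. That logarithm is base 2, with a pseudocount of 1 where a variant was absent.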

Another test has as its target T2, PUM1 PUF domain R6-NWP (Homo sapiens, UniProt Q14671 828-1176, Y1044W;Q1047P).
T2 sequence: T1 sequence with E216N, C220P
In short, it runs like this:
as §1

The target of the next test is PUM1 PUF domain R8-LYC (Homo sapiens, UniProt Q14671 828-1176, N1122L;Q1126C). In a few lines: as §1
The target in a further test is PUM1 PUF domain R8-RSR (Homo sapiens, UniProt Q14671 828-1176, N1122R;Y1123S;Q1126R). In short, it runs like this:
as §1

The next test deals with PUM1 PUF domain R8-KRR (Homo sapiens, UniProt Q14671 828-1176, N1122K;Y1123R;Q1126R). In short, it runs like this: as §1
The target of the next test is T3, PUM1 PUF domain R6-VWQ (Homo sapiens, UniProt Q14671 828-1176, N1043V;Y1044W).
T3 sequence: T1 sequence with E216V, C220Q
In a few lines: as §1

The target of the next test is PUM1 PUF domain R3-EWS (Homo sapiens, UniProt Q14671 828-1176, C935E;R936W;Q939S). In a few lines:
as §1

The target in another test is T4, PUM1 PUF domain R6-HYL (Homo sapiens, UniProt Q14671 828-1176, N1043H;Q1047L).
T4 sequence: T1 sequence with E216H, W217Y, C220L
In a few lines: as §1

A further test deals with PUM1 PUF domain R3-GRP (Homo sapiens, UniProt Q14671 828-1176, C935G;Q939P). In a few lines: as §1
A further test has as its target PUM1 PUF domain R3-SRC (Homo sapiens, UniProt Q14671 828-1176, C935S;Q939C). In short, it runs like this:
as §1

Another test concerns the target PUM1 PUF domain R7-KYR (Homo sapiens, UniProt Q14671 828-1176, S1079K;N1080Y;E1083R). In a few lines:
as §1

The next test has as its target PUM1 PUF domain R5-DRC (Homo sapiens, UniProt Q14671 828-1176, C1007D;Q1011C). In a few lines: as §1
Another test concerns the target PUM1 PUF domain R5-MRN (Homo sapiens, UniProt Q14671 828-1176, C1007M;Q1011N). In a few lines: as §1
The next test concerns the target T5, PUM1 PUF domain R6-SFS (Homo sapiens, UniProt Q14671 828-1176, N1043S;Y1044F;Q1047S).
T5 sequence: T1 sequence with E216S, W217F, C220S
In short, it runs like this: as §1

In the next test the target is PUM1 PUF domain R3-YFG (Homo sapiens, UniProt Q14671 828-1176, C935Y;R936F;Q939G). In a few lines:
as §1

The next test deals with PUM1 PUF domain R5-DHV (Homo sapiens, UniProt Q14671 828-1176, C1007D;R1008H;Q1011V). In short, it runs like this: as §1
In the next test the target is PUM1 PUF domain R4-GPQ (Homo sapiens, UniProt Q14671 828-1176, N971G;H972P). In a few lines: as §1
The next test deals with PUM1 PUF domain R5-KPC (Homo sapiens, UniProt Q14671 828-1176, C1007K;R1008P;Q1011C). In short, it runs like this:
as §1

The target of a further test is PUM1 PUF domain R7-RIQ (Homo sapiens, UniProt Q14671 828-1176, S1079R;N1080I;E1083Q). In a few lines: as §1
The next test has as its target PUM1 PUF domain R1-NRR (Homo sapiens, UniProt Q14671 828-1176, S863N;Q867R). In short, it runs like this:
as §1

“GGCUAGAACUAGUGGAUCCCCCGGCGCCCGGCGGCUCGAGCCCGGGUAAGUGGAAAUAGUCUGCAUGCCGCCGGGCGCCAUGCCUGCAGGUCGACUCUAGAAAACAUG”: the binding signal in the test with PUM1 PUF domain R6-EWC was 3.23 log2 enrichment (interaction score); in the test with PUM1 PUF domain R6-NWP, 2.26 log2 enrichment (interaction score).
Consider “GGCUAGAACUAGUGGAUCCCCCGGCGCCCGGCGGCUCGAGCCCGGGUAAGCGUAAAUAGUCUGCAUGCCGCCGGGCGCCAUGCCUGCAGGUCGACUCUAGAAAACAUG”, for which the binding signal was 2.73 log2 enrichment (interaction score) with PUM1 PUF domain R8-LYC, 2.47 log2 enrichment (interaction score) with PUM1 PUF domain R8-RSR and 5.14 log2 enrichment (interaction score) with PUM1 PUF domain R8-KRR.
Regarding “GGCUAGAACUAGUGGAUCCCCCGGCGCCCGGCGGCUCGAGCCCGGGUAAGUGAAAAUAGUCUGCAUGCCGCCGGGCGCCAUGCCUGCAGGUCGACUCUAGAAAACAUG”, the binding signal in the test with PUM1 PUF domain R6-VWQ is 8.55 log2 enrichment (interaction score).
Regarding “GGCUAGAACUAGUGGAUCCCCCGGCGCCCGGCGGCUCGAGCCCGGGUAAGUGUAAAUAGUCUGCAUGCCGCCGGGCGCCAUGCCUGCAGGUCGACUCUAGAAAACAUG”, the binding signal with PUM1 PUF domain R3-EWS is 3.46 log2 enrichment (interaction score); with PUM1 PUF domain R6-HYL, 3.8 log2 enrichment (interaction score); with PUM1 PUF domain R3-GRP, 4.87 log2 enrichment (interaction score); with PUM1 PUF domain R3-SRC, 2.73 log2 enrichment (interaction score); with PUM1 PUF domain R7-KYR it was 2.75 log2 enrichment (interaction score); with PUM1 PUF domain R5-DRC it was 3.83 log2 enrichment (interaction score). The binding signal with PUM1 PUF domain R5-MRN was 3.24 log2 enrichment (interaction score); in the test with PUM1 PUF domain R6-SFS, 4.67 log2 enrichment (interaction score); with PUM1 PUF domain R3-YFG, 4.07 log2 enrichment (interaction score); with PUM1 PUF domain R5-DHV, 3.41 log2 enrichment (interaction score); with PUM1 PUF domain R8-KRR it was 3.15 log2 enrichment (interaction score); with PUM1 PUF domain R6-NWP, 2.64 log2 enrichment (interaction score).
For “GGCUAGAACUAGUGGAUCCCCCGGCGCCCGGCGGCUCGAGCCCGGGUAAGUGUUAAUAGUCUGCAUGCCGCCGGGCGCCAUGCCUGCAGGUCGACUCUAGAAAACAUG”, the values for the binding signal in the test with PUM1 PUF domain R5-DRC and with PUM1 PUF domain R5-DHV were 4.23 log2 enrichment (interaction score) and 4.07 log2 enrichment (interaction score), respectively.
For the sequence “GGCUAGAACUAGUGGAUCCCCCGGCGCCCGGCGGCUCGAGCCCGGGUAAGUGUACAUAGUCUGCAUGCCGCCGGGCGCCAUGCCUGCAGGUCGACUCUAGAAAACAUG”, the binding signal with PUM1 PUF domain R4-GPQ was 2.42 log2 enrichment (interaction score).
For “GGCUAGAACUAGUGGAUCCCCCGGCGCCCGGCGGCUCGAGCCCGGGUAAGUGUAAGUAGUCUGCAUGCCGCCGGGCGCCAUGCCUGCAGGUCGACUCUAGAAAACAUG”, the binding signal in the test with PUM1 PUF domain R3-EWS is 5.34 log2 enrichment (interaction score); with PUM1 PUF domain R3-GRP, 3.91 log2 enrichment (interaction score); with PUM1 PUF domain R3-SRC it was 4.05 log2 enrichment (interaction score).
For the sequence “GGCUAGAACUAGUGGAUCCCCCGGCGCCCGGCGGCUCGAGCCCGGGUAAGUGUCAAUAGUCUGCAUGCCGCCGGGCGCCAUGCCUGCAGGUCGACUCUAGAAAACAUG”, the binding signal with PUM1 PUF domain R5-KPC is 4.19 log2 enrichment (interaction score); in the test with PUM1 PUF domain R5-DRC it was 3.58 log2 enrichment (interaction score); with PUM1 PUF domain R5-DHV it was 3.11 log2 enrichment (interaction score).
“GGCUAGAACUAGUGGAUCCCCCGGCGCCCGGCGGCUCGAGCCCGGGUAAGUGUAAUUAGUCUGCAUGCCGCCGGGCGCCAUGCCUGCAGGUCGACUCUAGAAAACAUG”: the binding signal with PUM1 PUF domain R3-EWS is 4.58 log2 enrichment (interaction score); in the test with PUM1 PUF domain R3-GRP, 2.44 log2 enrichment (interaction score); with PUM1 PUF domain R3-SRC, 2.75 log2 enrichment (interaction score).
For “GGCUAGAACUAGUGGAUCCCCCGGCGCCCGGCGGCUCGAGCCCGGGUAAGUAUAAAUAGUCUGCAUGCCGCCGGGCGCCAUGCCUGCAGGUCGACUCUAGAAAACAUG”, in the test with PUM1 PUF domain R7-KYR, the binding signal was 3.64 log2 enrichment (interaction score).
On to “GGCUAGAACUAGUGGAUCCCCCGGCGCCCGGCGGCUCGAGCCCGGGUAAGUUUAAAUAGUCUGCAUGCCGCCGGGCGCCAUGCCUGCAGGUCGACUCUAGAAAACAUG”, for which the binding signal in the test with PUM1 PUF domain R7-RIQ is 4.25 log2 enrichment (interaction score).
“GGCUAGAACUAGUGGAUCCCCCGGCGCCCGGCGGCUCGAGCCCGGGUAAGUGUAAAUCGUCUGCAUGCCGCCGGGCGCCAUGCCUGCAGGUCGACUCUAGAAAACAUG”: the binding signal with PUM1 PUF domain R1-NRR was 3.87 log2 enrichment (interaction score).
On to “GGCUAGAACUAGUGGAUCCCCCGGCGCCCGGCGGCUCGAGCCCGGGUAAGUCUAAAUAGUCUGCAUGCCGCCGGGCGCCAUGCCUGCAGGUCGACUCUAGAAAACAUG”, for which the binding signal with PUM1 PUF domain R7-KYR is 5.86 log2 enrichment (interaction score).
For “GGCUAGAACUAGUGGAUCCCCCGGCGCCCGGCGGCUCGAGCCCGGGUAAGUGUAAAUUGUCUGCAUGCCGCCGGGCGCCAUGCCUGCAGGUCGACUCUAGAAAACAUG”, the binding signal with PUM1 PUF domain R1-NRR is 2.34 log2 enrichment (interaction score).
